# Bioassay records deposited in PubChem BioAssay by National Center for Advancing Translational Sciences (NCATS).
# FMDV antiviral: blocks foot and mouth disease virus | actives 1.2% (n = 410,000) | FMDV antiviral cell-based qHTS | AID 1159524 | Potency, µM (series often up to 57.9 µM), inactives show at the highest dose activity change, negative = inhibition, most hits filed as inhibitors; calls by dose curve; tested in HEK293T cells; also: read-out not given here; potency is read from the fitted curve at half-maximal effect; nearly all actives have a fitted effect of over 45% in size
# TbPYK inhibitor: blocks Trypanosoma brucei pyruvate kinase. Q57TT1. TbPYK enzyme, Kinase-Glo Plus ATP luminescence, 45 min. Potency, µM (top dose mostly 76.8 µM), inactives show at the highest dose activity, negative = inhibition, hits mostly inhibitors. actives 0.12% (n = 410,000); also: potency is read from the fitted curve at half-maximal effect; nearly all actives have a fitted effect of over 50% in size
#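 T. brucei PYK with substrate was exposed to pin-transferred compounds across a concentration series, then started with 130 uM ADP (final). After 45 min at room temperature, Kinase-Glo Plus luminescence was read, normalized and curve-fitted.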
# Giardia FBPA inh: blocks Giardia fructose-bisphosphate aldolase activity. A8B2U2. purified Giardia FBPA. Potency, µM (doses to about 59.6 µM), for inactives: at the highest dose activity, negative = inhibition, usual class: inhibitors. actives 0.71% (n = 290,000); also: potency is read from the fitted curve at half-maximal effect; nearly all actives have a fitted effect of over 55% in size
# Target sequence (A8B2U2 whole entry, looked up): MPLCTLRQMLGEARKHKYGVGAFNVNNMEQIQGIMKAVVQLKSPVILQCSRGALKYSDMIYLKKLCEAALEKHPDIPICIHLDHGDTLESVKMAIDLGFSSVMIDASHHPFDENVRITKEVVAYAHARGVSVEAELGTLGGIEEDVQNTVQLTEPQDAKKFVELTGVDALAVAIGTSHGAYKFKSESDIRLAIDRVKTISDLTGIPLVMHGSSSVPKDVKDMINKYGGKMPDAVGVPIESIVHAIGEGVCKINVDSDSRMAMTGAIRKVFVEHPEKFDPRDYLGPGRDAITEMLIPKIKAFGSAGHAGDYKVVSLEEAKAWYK
#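 40 nM FBPA preincubated 10 min at RT with compound (up to 57.5 uM final), then substrate plus GAPDH/TPI/NAD/arsenate coupling and diaphorase/resazurin added. Fluorescence read after 20 min at RT, 525/598 nm.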
# HCMV inh: human cytomegalovirus inhibition; HFF cells, HCMV-luciferase reporter, 72 h; active compounds read low; activity change, negative = inhibition, % at 57.5 µM; actives 4.5% (n = 410,000); AID 1259415; in the data active = activity change below about -60%; inconclusive = no clear call, values can overlap the other calls; inactive = above about -39%
#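 Compounds were evaluated in HFFs infected with an HCMV luciferase reporter virus (MOI 1 PFU/cell). Luciferase in lysates collected 72 h post infection served as the replication measure.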
# Sm TGR inh: S. mansoni TGR enzyme inhibition | Q962Y6 | purified TGR, DTNB reduction, TNB absorbance 405 nm | Potency, µM (series often up to 114 µM), inactives show at the top dose activity change, negative = inhibition, most hits filed as inhibitors | actives 3% (n = 360,000) | AID 485364; also: potency is read from the fitted curve at half-maximal effect; nearly all actives have a fitted effect of over 60% in size
#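 First, TGR (20 nM dispensed) and NADPH were mixed with compound. Second, a 15 min room-temperature incubation followed. Third, further NADPH and then DTNB were added to start the reaction. Finally, TNB absorbance was monitored kinetically.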
# RE007 growth inh: less growth of the S. pombe RE007 Vpr strain; AID 651644; S. pombe RE007 Vpr strain, BacTiter-Glo ATP luminescence, 24 h; actives 0.21% (n = 360,000); Potency, µM (doses to about 92.2 µM), for inactives: at the top dose activity change, negative = less growth, most hits filed as inhibitors; active = well fitted falling curve with a large enough effect; inconclusive = small, poorly fitted or top-dose-only effect; inactive = no such curve, though single readings can be large or run the other way; also: potency is read from the fitted curve at half-maximal effect; nearly all actives have a fitted effect of over 50% in size
#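 Fission yeast strain RE007, carrying one chromosomally integrated HIV-1 vpr copy, was seeded at OD 0.01 in PMG+AL medium with 23 nL pinned compound. After 24 h at 30 °C and 99% humidity, viability was read by BacTiter-Glo luminescence.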
# Active calls of the source: *; u = inconclusive; x = not tested or not shown; [ ] = dose if it differs, or a comment. In the library only some 7.7% were active in any assay of this set; here they are far more common. Unless noted, calls follow the shape of the dose curve; as a rule, active = well fitted curve in the direction sought with a large enough effect; inconclusive = small, poorly fitted or top-dose-only effect, or another doubt; inactive = no such curve, though single readings can be large; an effect the other way counts as inactive or inconclusive. % is scaled to controls: 0 for no effect and ±100 for the full control effect.
SMILES,FMDV antiviral,TbPYK inhibitor,Giardia FBPA inh,HCMV inh,Sm TGR inh,RE007 growth inh
N#CC(C#N)=Cc1ccc([N+](=O)[O-])c(O)c1,-5%[146 µM],x,u,x,x,x
COc1ccccc1N1CCN(CC(O)c2c(C)[nH]c3ccccc23)CC1 (stereo unspecified),-14%,1%,-3%,u,16µM*,-17%
COc1ccc(N2CCN(CC(O)COC(c3ccccc3)c3ccccc3)CC2)cc1 (stereo unspecified),-2%,-13%,-1%,0,-2%,2%
CS(=O)(=O)c1ccc(Sc2nc3ccccc3s2)c([N+](=O)[O-])c1,35µM*,4%,4%,x,u,11%
COc1ccccc1N1CCN(C(CNC(=O)C(=O)NCc2ccc(F)cc2)c2cccnc2)CC1 (stereo unspecified),u,5%,x,-28,-7%,x
COc1cccc(NC(=O)Cn2cc(S(=O)(=O)N3CCCC3)c(S(=O)(=O)N3CCCC3)c2)c1,7%,2%,x,22,20%,x
CC1CCC(NC(=O)c2ccc(CS(=O)(=O)c3cccc(C(F)(F)F)c3)o2)CC1 (stereo unspecified),-25%,1%,x,-3,1%,x
COc1cc(CN2CCC3(CCC(CNC(=O)c4ccco4)O3)CC2)cc(OC)c1 (stereo unspecified),-9%,x,x,x,x,x
N#CC(=C(O)CN1CCN(c2ccccc2F)CC1)c1nc(-c2ccc(Cl)cc2)cs1,-7%,-3%,x,-17,x,3%
O=C(Cc1ccccc1)N1CC(=O)N2[C@@H](CO)[C@@H](c3ccc(Br)cc3)[C@@H]2C1,x,x,x,1,x,x
O=C(NCc1ccccc1)C(c1ccc(Cl)cc1)N(C(=O)c1csnn1)C1CC1 (stereo unspecified),18%,1%,18%,-63*,2%,-8%
Cc1ccc(NC(=O)Nc2cccc([N+](=O)[O-])c2)cc1F,-2%,-6%,-1%,-100*,-8%,1%
Cn1cc(CN(CCCN2CCOCC2)C(=S)Nc2cccc(Cl)c2)c2ccccc21,-16%,3%,0%,-78*,0%,3%
N#CC1=C(N)Oc2n[nH]c(-c3cccs3)c2C1c1ccco1 (stereo unspecified),-10%,-18%,u,36,32µM*,-14%
CN1CCN(Cc2nc3ccccc3c(=O)n2Cc2nc(-c3ccc4ccccc4c3)cs2)CC1,u,3%,-3%,-76*,-4%,9%
c1cc(-c2sc(-c3ccncc3)c(-c3ccncc3)c2-c2ccncc2)ccn1,-26%,-4%,-15%,-79*,-20%,-18%
O=C(Nc1ccccc1)c1ccc(S(=O)(=O)NCc2ccco2)cc1,-10%,0%,2%,-5,u,6%
Cc1ccc(NC(=O)C2=CC(c3cccs3)=NS(=O)(=O)N2C)cc1,-8%,0%,0%,12,-12%,-5%
O=C1c2cccc3cc([N+](=O)[O-])cc(c23)C(=O)N1/N=C/c1ccc(O)cc1O,u,-2%,-24%,-79*,u,-5%
CO[C@H]1[C@H](NC(=O)c2ccco2)c2ccccc2C12CCN(Cc1cc(Cl)ccc1O)CC2,-21%,x,x,x,x,x
COc1ccc(-c2cn(-c3ccc(C)cc3C)c(=O)[nH]2)cc1OC,-17%,-8%,-3%,-31,11µM*,-5%
Cc1nc(N2CCN(c3ccccn3)CC2)c2c(C)c(C(=O)Nc3ccc(F)cc3Cl)sc2n1,11µM*,2%,x,u,-2%,-11%
Cc1ccccc1N1C(=O)CC(Nc2ccc3c(c2)OCO3)C1=O (stereo unspecified),0%,-31%,-21%,-3,u,-10%
COc1ccc(NC(=O)CSc2ccc3nc(-c4ccccc4)cn3n2)c(OC)c1,-20%,-3%,x,10,3%,x
CC(C)CCNc1nc(N)c([N+](=O)[O-])c(N2CCCCCC2)n1,u,4%,-5%,-94*,-2%,9%
SMILES,FMDV antiviral,TbPYK inhibitor,Giardia FBPA inh,HCMV inh,Sm TGR inh,RE007 growth inh
CCC1CN(CCNC(=O)c2cc(C)nn2CC)Cc2cc(OC)ccc2O1 (stereo unspecified),10%,x,x,x,x,x
CCC1Oc2ccc(C)cc2N(CC(=O)N(Cc2cccnc2)Cc2cccc(F)c2)C1=O (stereo unspecified),-5%,-2%,8%,-36,-10%,16%
O=C(CNC(=O)c1ccc(F)cc1)NCc1ccc(S(=O)(=O)N2CCOCC2)cc1,-6%,u,x,-15,89µM*,23%
CC(=O)c1cccc(-n2c(=O)c3c4c(sc3n(CC(=O)c3ccc(Cl)cc3)c2=O)CN(C(C)=O)CC4)c1,4%,6%,x,6,5%,x
CCN(CC)c1ccc(NC(=O)c2cnn(CC)c2)cc1,5%,-18%,x,-36,5%,-5%
COc1ccc([N+](=O)[O-])cc1NC(=O)C(C)OC(=O)c1ccccc1C(=O)c1ccc(Cl)cc1 (stereo unspecified),24%,0%,1%,-65*,-4%,33%
S=C(Nc1ccc(-c2nc3ccccc3[nH]2)cc1)Nc1cccnc1,-11%,-16%,-4%,-22,11µM*,-28%
COc1cc(/C=C/C(=O)c2cccc([N+](=O)[O-])c2)cc(OC)c1OC,28µM*,2%,6%,-24,-29%,-18%
Cc1cccc2sc(N(Cc3cccnc3)C(=O)C3COc4ccccc4O3)nc12 (stereo unspecified),-9%,-2%,x,u,1%,x
CCC(=O)Nc1ccc(C(=O)Cn2ncc(Cl)c(Cl)c2=O)cc1,-16%,2%,0%,-103*,2.8µM*,4%
c1ccc(-c2cc(-c3nnc4n3N=C(c3ccc5ccccc5c3)CS4)[nH]n2)cc1,u,3%,16%,-96*,-10%,-15%
O=C(CCOc1ccccc1)Nc1ccccc1[N+](=O)[O-],51%,9%,-2%,54,u,-1%
Cc1ccc(-c2cc(C(=O)N3CC(C)OC(C)C3)c3ccccc3n2)o1 (stereo unspecified),-6%,-21%,x,13,40µM*,1%
COc1ccc(C(=O)N2CCC[C@@]3(CCN(c4ncccn4)C3)C2)cc1,-9%,14%,3%,x,x,x
CCOC(=O)N1CCN(Cc2nc(N)nc(Nc3ccc(OC)cc3)n2)CC1,12%,-1%,-13%,2,-16%,-6%
CN1CCN(CCc2ccc(Cl)c(Cl)c2)CC1,-7%,x,-20%,x,x,x
CCCS(=O)(=O)c1c(S(=O)(=O)CCC)c2cc(CC)ccn2c1C(=O)c1ccc(Cl)cc1,-12%,1%,x,2,-8%,x
O=C(O)CCc1ccc(-c2ccc(F)cc2)n1CC(=O)O,-13%,1%,10%,-29,u,2%
Cc1ccc(NC(=O)NCc2ccc3[nH]c(C)cc3c2)cc1,37%,1%,-6%,-84*,-14%,2%
